Values joined by “and” are separate entries in the source; they are usually repeats but may differ in a detail not shown here. Equal entries are not always repeated. The panel holds about 83,000 compounds, 20% with a hit somewhere; the sample as a whole holds those more often.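 Treatment: one concentration, 48 hours, 96-well format. Scoring: percent growth, with anything below 10 considered active.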 Active and inactive are the calls of the source.
The compounds below were run on MDA-MB-468 breast (assay: NCI-60 one-dose screen, 48 h (100 = growth as untreated, 0 = no growth, -100 = all killed)). Conditions: 10 µM unless noted.
With `Cc1nc(Cl)cc(N(c2cc(Cl)nc(C)n2)c2ncc(C(=O)Nc3c(C)cccc3Cl)s2)n1` the growth was 42.1% (inactive).
`CN1CCN(Cc2ccc(NC(=O)c3cc(C#Cc4cnc(N)c5ncccc45)n(C)n3)cc2C(F)(F)F)CC1` was tested, and the growth was 104% (inactive).
For `CNS(=O)(=O)c1ccc(Cl)c(Cl)c1`, the growth was 101% (inactive).
With `COC(=O)C(Cc1ccccc1)Nc1nc(NC(Cc2ccccc2)C(=O)OC)nc(N2CCOCC2)n1` (stereo not given) the growth was 108% (inactive).
For `COc1cc(N=Nc2cc(Cc3ccc(N(C)C)cc3)c(N)cc2N(C)C)c2ncccc2c1`, the growth was -54.8% (active).
In the case of `C/C(=C(/c1ccc(Cl)cc1)c1ccc(OCCN2CCCC2)cc1)c1ccc(Cl)cc1`, the growth is reported as 91.1% (inactive).
For `COC(=O)c1ccc(CSc2nnc(-c3ccncc3)o2)cc1`, the growth was 115% (inactive).
With `CS(=O)(=O)Nc1ccc(Nc2c3ccccc3nc3cc([N+](=O)[O-])ccc23)cc1` the growth was -43.3% (active).
`C#CC(F)(F)[C@]1(O)CC[C@H]2[C@@H]3CCC4=CC(=O)CCC4=C3[C@@H](c3ccc(C(C)=O)cc3)C[C@@]21C` was tested, and the growth was 81.3% (inactive).
In the case of `CCN(CC)S(=O)(=O)c1ccc(-c2nc(C(Cl)Cl)nc3cc(C)nn23)cc1`, the growth is reported as -33.6% (active).
`COc1cc(-c2c3sc(=O)[nH]c3nc3c2c(=O)[nH]n3C(C)C)cc2c1OCO2` was tested, and the growth was 92.3% (inactive).
In the case of `O=C(Nc1ccncc1)C(=O)c1cn(S(=O)(=O)c2cccc(F)c2)c2ccccc12`, the growth is reported as 12% (inactive).
`Nc1ncc(C#Cc2cncc(NC(=O)c3cccc(C(F)(F)F)c3)c2)c2cccnc12` was tested, and the growth was 92.5% (inactive).
In the case of `N#Cc1nc(-c2ccc(Cl)cc2)oc1S(=O)(=O)N1CCN(c2ccc(F)cc2)CC1`, the growth is reported as 105% (inactive).
For `C/C(=C\c1ccccc1)C(O)C(=O)c1nc2ccc([N+](=O)[O-])cc2[nH]c1=O` (stereo not given), the growth was 89.7% (inactive).
For `CN1CCN(C(=O)[C@@]2(C)CC[C@]3(C)CC[C@]4(C)C(=CC[C@@H]5[C@@]6(C)CC[C@H](OC(=O)c7cccnc7)C(C)(C)[C@@H]6CC[C@]54C)[C@@H]3C2)CC1`, the growth was 92.6% (inactive).
With `Oc1ccc(-c2nc3ccc4[nH]ncc4c3c3c2CCCC3)c(F)c1` the growth was 18.2% (inactive).
In the case of `Cn1cc2c(=O)nc3c(-c4nc5ccccc5[nH]4)n[nH]n3c2n1`, the growth is reported as 83.3% (inactive).
For `COc1cc(OC)cc(-c2n/c(=C\c3c(O)[nH]c4ccc(Cl)cc34)cc3c2=Nc2ccccc2-3)c1`, the growth was 98.1% (inactive).
`COc1cc(C(=O)c2cc(C)c3[nH]c4ccc(Cl)cc4c3c2C)cc(OC)c1OC` was tested, and the growth was -13.2% (active).
In the case of `O=C(/C=C/c1cccc2ccccc12)c1ccc(NC(=O)c2ccccc2CN2C(=O)c3ccccc3C2=O)cc1`, the growth is reported as 51.3% (inactive).
For `O=C1c2c(c3c4ccc(Br)cc4oc3c3[nH]c4ccccc4c23)C(=O)N1CCO`, the growth was 46.5% (inactive).
`COc1ccc(C(=O)c2cc(OC)c(OC)c(OC)c2)cc1O` was tested, and the growth was -14.4% (active).
With `CCOC(=O)C1=C(C)NC(C)=C(C(=O)OC(C)C)C1c1cccc(C#N)c1` (stereo not given) the growth was 79.4% (inactive).
For `Cc1ccc(C(=O)N/N=C/c2cccc(Oc3ccccc3)c2)cn1`, the growth was 58.6% (inactive).
`Cc1cc(N(CCCNc2ccnc3cc(Cl)ccc23)Cc2ccc3c(c2)OCO3)nc(N2CCOCC2)n1` was tested, and the growth was -14.4% (active).
`c1cc2ccc3cc2cc1CNCCN1CCNCc2ccc4ccc(cc4c2)CNCCN(CCNC3)CCNCc2ccc3ccc(cc3c2)CNCC1` was tested, and the growth was -45.2% (active).
In the case of `COc1cc(/C=N/NC(=O)c2ccccc2Nc2ccnc(C(F)(F)F)c2)ccc1O`, the growth is reported as 80.5% (inactive).
For `O=c1c2ccccc2n(C[C@H]2CO2)c2ccccc12`, the growth was -7.32% (active).
`C=C(C=O)[C@@H]1CC=C(C=O)CC1` was tested, and the growth was 20.2% (inactive).
For `CCCCCCCCCCCCNCCCc1ccccc1`, the growth was 13% (inactive).
In the case of `O=C(COCc1c(-c2ccccc2)no[n+]1[O-])Nc1ccc(C(=O)/C=C/c2ccc3c(c2)OCO3)cc1`, the growth is reported as 98.7% (inactive).
In the case of `Nc1c(C(=O)Nc2c(Cl)cccc2Cl)sc2nc3c(cc12)CCCCC3`, the growth is reported as 32.1% (inactive).
With `C=C[C@H]1C[C@@H]2C[C@@H]3[C@H]4C/C=C\C(=O)NCCCC5NC(=O)C(=C(O)/C=C/[C@@H]4CC(=O)[C@H]3[C@@H]2[C@H]1C)C5=O` (stereo not given in full) the growth was -29.9% (active).
With `COc1ccc(/C=C(\C#N)c2cc(OC)c(OC)c(OC)c2)cc1` the growth was -10.8% (active).
`O=C(Cn1c(-c2ccccc2)nc2cc(Cl)c(Cl)cc21)N=Nc1c(O)[nH]c2ccc(Cl)cc12` was tested, and the growth was 61.7% (inactive).
`CCNC(=O)Oc1ccc(/C(=C(\C)c2ccc(Cl)cc2)c2ccc(OCCN3CCCCC3)cc2)cc1` was tested, and the growth was 56.5% (inactive).
With `OCCNc1nc(NCCO)nc(Nc2ccc(C3=NN(c4cc(Cl)cc(Cl)c4)C(c4ccc(Cl)cc4)C3)cc2)n1` (stereo not given) the growth was -5.79% (active).
For `CC(=O)Nc1ccc(OC(C)=O)cc1`, the growth was 5.17% (active) and 92.5% (inactive).
With `COc1ccc(/C=N/NC(=O)Cn2c(-c3ccc(S(C)(=O)=O)cc3)nc3ccccc32)cc1` the growth was 98.3% (inactive).
